Data reported in PubChem BioAssay (NCI).
The panel holds about 83,000 compounds, 20% with a hit somewhere; the sample as a whole holds those more often.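 Growth was measured after 48 h exposure to one concentration of compound in 96-well plates. Values under 10 count as active.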 A number with no mark means an inactive call. Active and inactive are the calls of the source.

Assays:
Test in all cases: NCI-60 one-dose screen, 48 h (100 = growth as untreated, 0 = no growth, -100 = all killed)
Conditions in all cases: 10 µM unless noted
NCI-H23 lung = system: NCI-H23 lung
NCI-H226 lung = system: NCI-H226 lung
NCI-H322M lung = system: NCI-H322M lung
HOP-62 NSCLC = system: HOP-62 NSCLC
NCI-H460 lung = system: NCI-H460 lung
HOP-92 NSCLC = system: HOP-92 NSCLC
NCI-H522 lung = system: NCI-H522 lung
A549/ATCC NSCLC = system: A549/ATCC NSCLC
786-0 renal = system: 786-0 renal
COLO 205 colon = system: COLO 205 colon
DU-145 prostate = system: DU-145 prostate
K-562 leukemia = system: K-562 leukemia
MALME-3M melanoma = system: MALME-3M melanoma
MDA-MB-231 breast = system: MDA-MB-231 breast
RXF 393 renal = system: RXF 393 renal
SF-268 CNS = system: SF-268 CNS
SF-295 CNS = system: SF-295 CNS
SF-539 CNS = system: SF-539 CNS
UACC-257 melanoma = system: UACC-257 melanoma
M14 melanoma = system: M14 melanoma

Structure (SMILES)	growth (NCI-H23 lung)	growth (NCI-H226 lung)	growth (NCI-H322M lung)	growth (HOP-62 NSCLC)	growth (NCI-H460 lung)	growth (HOP-92 NSCLC)	growth (NCI-H522 lung)	growth (A549/ATCC NSCLC)	growth (786-0 renal)	growth (COLO 205 colon)	growth (DU-145 prostate)	growth (K-562 leukemia)	growth (MALME-3M melanoma)	growth (MDA-MB-231 breast)	growth (RXF 393 renal)	growth (SF-268 CNS)	growth (SF-295 CNS)	growth (SF-539 CNS)	growth (UACC-257 melanoma)	growth (M14 melanoma)
O=C(CC1(O)C(=O)Nc2ccc(Cl)cc21)c1ccc(C(=O)NCC2CCC3(CC2)OOC2(CCCCC2)OO3)cc1 (stereo not given)	32.1%	53.3%	77.7%	-55.4% (active)	-55.4% (active)	-70.3% (active)	-1.69% (active)	-55.4% (active)	-65.6% (active)	1.29% (active)	-60.1% (active)	-56.9% (active)	-51.5% (active)	16.8%	18.5%	32.9%	37.6%	-52.5% (active)	37.8%	52%
O=[N+]([O-])c1c(Br)sc(Br)c1[N+](=O)[O-]	37.3%	87.8%	84.9%	75.2%	75.1%	43%	-72.9% (active)	77.3%	-36% (active)	-77.7% (active)	46.9%	3.25% (active)	-41.5% (active)	14.2%	-75.5% (active)	85.7%	99%	-12.3% (active)	-0.992% (active)	-18.9% (active)
CCn1nccc1NC(=O)C(=O)c1cn(Cc2ccc(F)cc2)c2cccc(OC)c12	95.8%	75.1%	102%	75.9%	98.2%	46.6%	57.3%	92.4%	72.7%	106%	106%	79.9%	109%	91.9%	90.1%	98.1%	106%	98.1%	97.6%	88.1%
CCOC(=O)[C@@H](C)C[C@H](Cc1ccccc1)NC(=O)c1csc([C@@H](C[C@H](C(C)C)N(C)C(=O)[C@@H](NC(=O)[C@H]2CCCCN2C)C(C)(C)CC)OC(C)=O)n1	26.9%	-41.7% (active)	34.4%	18.8%	-10.1% (active)	16%	-32.8% (active)	10.1%	1.55% (active)	-62.6% (active)	0.285% (active)	5.03% (active)	11.9%	-1.28% (active)	23.5%	12.3%	-4.66% (active)	-28.4% (active)	48.1%	-26.8% (active)
CCCC[C@H](NC(=O)[C@H]1CCCCN1C)C(=O)N(C)[C@H](C[C@@H](OC(C)=O)c1nc(C(=O)N[C@@H](Cc2ccccc2)C[C@H](C)C(=O)OCC)cs1)C(C)C	27.1%	32.8%	32.9%	18.1%	6.75% (active)	18.1%	-25% (active)	11%	3.81% (active)	-69.9% (active)	16.2%	7.31% (active)	37.4%	5.49% (active)	28.8%	21.6%	16.9%	-11.1% (active)	49.5%	1.33% (active)
Clc1cccc(NCOOC2(OOCNc3cccc(Cl)c3)CCCCCC2)c1	69%	102%	96.2%	87.4%	102%	57.5%	81.6%	92.8%	47.3%	113%	103%	32.6%	97%	103%	114%	94.3%	90.4%	86.8%	112%	97.3%
CC1=C(CNO)C2=C(C)C3(CC3)[C@@](C)(O)C(=O)C2=C1	-24.8% (active)	25.3%	-15.8% (active)	1.62% (active)	-0.969% (active)	-19.6% (active)	-7.65% (active)	-7.8% (active)	-17.5% (active)	-20.4% (active)	4.97% (active)	88.4%	-62.6% (active)	10.3%	-70.3% (active)	0.784% (active)	-4.83% (active)	-35.3% (active)	-24.3% (active)	26.8%
COP(=O)(OC)C(O)c1ccc(Cl)cc1 (stereo not given)	98.8%	102%	84.2%	104%	103%	98.1%	89.1%	98.3%	101%	102%	97.9%	117%	101%	123%	108%	94.6%	100%	103%	99.7%	96.4%
